D3 ag – D3 dopamine receptor (human) agonism; P35462; D3R DiscoveRx beta-arrestin cells, luminescence, 90 min; max activation, %; 410,000 compounds, 0.58% hits; in the data active = max activation above about 30%; also: 0% is about no effect
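Agonist-mode cell screen: cells plated at 1500/well and incubated overnight at 37 °C, then exposed to library compounds for 90 min at 37 °C. Detection reagent was added for 30–60 min at room temperature, and luminescence was read.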
D1 antag – human D1 dopamine receptor antagonism; activity change, negative = inhibition, % at 10 µM; P21728; 360,000 compounds, 3.2% hits; AID 504652; HEK293 TREx D1 cells, calcium flux, dopamine EC80; hits give low values; in the data active = activity change below about -30%; also: % is scaled to controls: 0 for no effect and ±100 for the full control effect
Target sequence (P21728 whole entry, looked up): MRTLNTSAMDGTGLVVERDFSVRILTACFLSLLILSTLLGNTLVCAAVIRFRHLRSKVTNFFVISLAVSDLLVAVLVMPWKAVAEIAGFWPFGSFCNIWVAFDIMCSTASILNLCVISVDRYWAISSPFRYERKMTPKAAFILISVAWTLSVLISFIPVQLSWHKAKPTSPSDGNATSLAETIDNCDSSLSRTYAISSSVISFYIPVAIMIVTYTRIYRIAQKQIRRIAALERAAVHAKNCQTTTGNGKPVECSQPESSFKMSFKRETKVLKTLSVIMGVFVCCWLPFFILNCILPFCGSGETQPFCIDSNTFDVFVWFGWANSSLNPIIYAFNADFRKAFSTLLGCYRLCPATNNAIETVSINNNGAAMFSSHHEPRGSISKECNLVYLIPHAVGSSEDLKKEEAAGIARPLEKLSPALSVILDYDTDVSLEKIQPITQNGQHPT
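Tetracycline-induced HEK293 T-REx cells with force-coupled D1 receptor were loaded with a no-wash calcium dye. Compound was added after a 10 s baseline and read kinetically for 180 s; EC80 dopamine was then added and calcium flux followed another 180 s.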
D3 antag – antagonists of human D3 dopamine receptor; P35462; D3R cells, DiscoveRx beta-arrestin luminescence, antagonist mode; hits give low values; max response, negative = inhibition, %; 360,000 compounds, 2.5% hits; in the data active = max response below about -50%; inconclusive = no clear call, values can overlap the other calls; also: % is scaled to controls: 0 for no effect and ±100 for the full control effect
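Cells expressing the human receptor were seeded at 1500 cells/well, incubated overnight at 37 degrees C in 5% CO2, then exposed to library compounds with dopamine controls for 90 minutes at 37 degrees C before luminescent detection.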
D1 PAM – potentiators of human D1 dopamine receptor. P21728. HEK293 TREx D1 cells, calcium flux, dopamine EC20 potentiation. potentiation, % at 10 µM. 360,000 compounds, 0.036% hits. AID 504651; in the data active = potentiation above about 30%; also: 0% is about no effect
D1 agonist – agonists of human D1 dopamine receptor; P21728; HEK293 T-REx D1 cells, calcium flux, agonist mode; activation, % at 2 µM; 360,000 compounds, 1% hits; in the data active = activation above about 30%; also: 0% is about no effect
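Agonism was scored from calcium flux recorded over 180 s (1 read/s) after pintool compound addition, following a 10-cycle baseline. Cells were inducible force-coupled HEK293 TREx D1, plated overnight at 30 C and loaded with no-wash calcium dye.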
Active calls of the source: *; u = inconclusive; x = not tested or not shown; ! = not confirmed by another sample. Sampled rows, rich in hits. Any-hit rate of the full collection: about 6%.

SMILES	D3 ag	D1 antag	D3 antag	D1 PAM	D1 agonist
Cc1ccc(NC(=O)C2CC(=O)N(c3ccccc3Cl)C2)cc1S(=O)(=O)N1CCOCC1 (stereo not given)	-3.0	x	12.6	x	x
C#C[C@]1(O)CC[C@H]2[C@@H]3CCc4cc(OC)ccc4[C@H]3CC[C@@]21C	30.0*!	-19.3	79.3	-3.7	1.6
CC(=O)c1ccc(OCC(=O)c2cc(C)n(-c3ccc4c(c3)OCO4)c2C)cc1	-2.8	-44.4*	16.9	-5.1	12.5
COc1cc(C(=O)NC2CC3CCCC(C2)N3C2CC2)cc(OC)c1OC (stereo not given)	-5.4	-29.6	-10.7	-7.8	0.8
COc1cc(NS(=O)(=O)c2ccc(NC(=O)c3ccc(Cl)cc3Cl)cc2)nc(OC)n1	-2.0	6.2	x	0.1	-1.6
COc1cc(C(=S)N2CCN(c3cccc(Cl)c3)CC2)ccc1O	4.1	-31.0*	0.0	-2.8	4.4
CCN(CC)C(=O)c1c(-c2ccccc2)oc2ccc(O)cc12	-8.3	-30.8*	-7.2	-2.6	0.7
CCCCNC(=O)CN1C(=O)CSc2ccc(S(=O)(=O)N3CCC(C)CC3)cc21	3.1	27.2	x	3.8	1.2
COc1ccccc1Cc1c(-c2cccc(Cl)c2)nc2ccc(Br)cn12	-21.4	x	-83.0*	x	x
COc1ccc(N(Cc2ccccc2)C(=O)c2nc(S(C)(=O)=O)ncc2Cl)cc1	-27.1	-3.8	x	-3.0	-0.5
Cn1cnnc1Sc1ccc(C(=O)OCC(=O)NCC(F)(F)F)cc1[N+](=O)[O-]	1.9	-8.4	2.3	-2.9	-0.2
Cc1cccc(/C=N\NC(=O)c2csnn2)c1	-14.2	2.9	-91.4*	1.0	11.2
COc1ccccc1OCCSc1nc2ccccc2n1CC(=O)N1CCOCC1	-5.4	3.5	x	4.8	-2.9
CCCCCCCCCCCCCCCCOP(=O)([O-])OCC[N+](C)(C)C	-10.0	x	x	x	x
Cc1ccccc1CNC(=O)Cn1ncn2nc(-c3cccs3)cc2c1=O	6.6	-35.8*	x	0.5	6.9
O=C(O)c1ccc(Cn2ccc3ccccc32)o1	7.7	-36.3*	-3.6	-3.1	7.9
Cc1[nH]c(C)c(S(=O)(=O)Nc2ccc(OC(F)(F)F)cc2)c1C(=O)N1CCCCC1	-8.7	-2.0	-90.6*	10.8	1.8
Clc1ccc(CCNC(c2nnc(-c3ccccc3)o2)c2ccccc2Cl)cc1 (stereo not given)	-13.9	-10.0	x	6.7	68.8*
COc1ccc(OC)c(NC(=O)C2CC(=O)N(CCc3ccccc3)C2)c1 (stereo not given)	0.7	2.1	-2.9	0.2	0.5
COc1ccc(CNC(=O)c2cc3cc(C)ccc3n2C)cc1	11.4	-8.5	x	-1.8	-1.0
CCN(CC)Cc1c(C(=O)N/N=C/c2ccncc2)nnn1-c1nonc1N	-11.2	0.1	-19.4	-5.9	2.7
COc1ccc(C)cc1N(CC(=O)N1CCCCCC1)S(=O)(=O)c1ccccc1	2.8	23.7	-3.4	-5.5	0.1
CC(CC(=O)N1CCN(c2ccccc2)CC1)S(=O)(=O)c1ccc2c(c1)NC(=O)CO2 (stereo not given)	5.8	-48.1*	8.6	-2.4	7.4
CCc1ccc(NC(=O)CSc2nc(-c3cccc(OC)c3)nc3c2Cc2c(CO)cnc(C)c2O3)cc1	0.5	-6.6	x	-4.2	1.1
